# Compounds with a hit are over-represented: about 5.8% of the library has one in this group of screens.
# PINK1 expr mod = modulators of PINK1 expression | actives 0.2% (n = 410,000) | PINK1 immunofluorescence, high-content cytometry, 24 h | Potency, µM (series often up to 76.6 µM), without a hit: at the highest dose activation (PINK1 increase), actives largely listed as activators | AID 624263; active = well fitted activation curve with a large enough effect; inconclusive = small, poorly fitted or top-dose-only effect; cell line not stated here; also: % of control where 0% means no effect; nearly all actives have a fitted effect of over 65% in size
#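 Measures PINK1 amount and localization on or inside mitochondria by immunofluorescence. Stable cells get compounds at 5 concentrations for 24 hours before fixation and staining; CCCP controls included.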
# KB-V1 cytotox = kills drug-selected multidrug resistant KB-V1 cells | actives 3.4% (n = 400,000) | Potency, µM (top dose mostly 46.1 µM), hits mostly cytotoxic | KB-V1 MDR cells viability, CellTiter-Glo, 72 h; also: % is scaled to controls: 0 for no effect and ±100 for the full control effect; nearly all actives have a fitted effect of over 60% in size
#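 Potencies derive from concentration-effect curves fitted to normalized luminescence (CellTiter-Glo) of KB-V1 cells treated for 72 h at 37 degrees C in phenol-red-free DMEM containing 10% FBS.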
# SW480 rereplic = inducers of DNA re-replication in SW480 colon cancer cells. SW480 DNA re-replication, Hoechst DNA content imaging, 48 h. Potency, µM (titrated, usually from 46.1 µM), for inactives: at the highest dose re-replication activation, hits mostly activators. actives 1.8% (n = 340,000). AID 624297; also: % of control where 0% means no effect; nearly all actives have a fitted effect of over 55% in size
#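 SW480 cells exposed to compounds for 48 hr at 37 C, 5% CO2, then Hoechst-stained 40 min. Nuclear DNA content imaged by fluorescence scanning (405 nm excitation, 500-530 nm emission); re-replication scored as increased high-intensity nuclei.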
# MCF10A rerep = inducers of DNA re-replication in MCF 10A breast cells; actives 2.9% (n = 350,000); MCF 10A DNA re-replication, Hoechst nuclear intensity, 48 h; Potency, µM (series often up to 46.1 µM), for the others: at the highest dose activity, positive = re-replication, actives largely listed as activators; also: % of control where 0% means no effect; nearly all actives have a fitted effect of over 50% in size
# KB-3-1 tox = KB-3-1 parental cell cytotoxicity. KB-3-1 viability, CellTiter-Glo ATP luminescence, 72 h. Potency, µM (titrated, usually from 46.1 µM), hits mostly cytotoxic. actives 1.4% (n = 400,000). AID 1347075; also: % is scaled to controls: 0 for no effect and ±100 for the full control effect; nearly all actives have a fitted effect of over 60% in size
#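 Cells are dispensed, compounds pinned in, plates held at 37 °C for 72 h, then CellTiter-Glo is added and luminescence read after 10 minutes. Cell line: parental KB-3-1 in phenol-red-free DMEM, 10% FBS.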
# ALOX12 inh = ALOX12 (human) lipoxygenase inhibition. purified 12hLO, xylenol orange hydroperoxide absorbance. Potency, µM (titrated, usually from 108 µM), for the others: top-dose activity change, negative = inhibition, usual class: inhibitors. actives 1.1% (n = 580,000). AID 1671190; also: % is scaled to controls: 0 for no effect and ±100 for the full control effect
#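 Purified human 12hLO at 150 nM in 25 mM Hepes, 0.01% Triton X-100, pH 7.0, preincubated 15 min at room temperature with compound. Reaction started with 40 uM arachidonic acid, 30 min at room temperature. Hydroperoxide measured by Fe-xylenol orange, 573/405 nm absorbance ratio.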
# * marks the source's active call; other numbers are inactive results; i = inactive; ? = inconclusive; / = no result shown; [ ] = another dose, or the depositor's remark. Unless noted, calls follow the shape of the dose curve; as a rule, active = well fitted curve in the direction sought with a large enough effect; inconclusive = small, poorly fitted or top-dose-only effect, or another doubt; inactive = no such curve, though single readings can be large; an effect the other way counts as inactive or inconclusive. Potency is read from the fitted curve at half-maximal effect.
SMILES,PINK1 expr mod,KB-V1 cytotox,SW480 rereplic,MCF10A rerep,KB-3-1 tox,ALOX12 inh
C=CCSc1nc2c(c(=O)[nH]c(=O)n2C)n1CCCC,/,/,/,/,/,-26%
Cc1ncsc1C(=O)N(Cc1ccccc1)C1CC1,/,/,/,/,/,9%
CC(C)C[C@H]1CNC(=S)N1CC1CCCN1C[C@H](Cc1ccc(O)cc1)N1C[C@H](Cc2ccccc2)N(CC2CCCCCC2)C1=S (some centres undefined),3%,?,?,-12%,i,?
CC1CCCCC1NS(=O)(=O)CCNC(=O)c1ccccc1 (centres undefined),-3%,21µM*,-3%,-9%,i,-21%
C[S+](=O)([O-])CCn1ncc2cc(OCc3cccc(-c4cccnc4)c3)ccc21,/,/,/,/,/,13%[176 µM]
CC(C)COCCCNC(=O)c1cc(-c2ccncc2)nc2ccccc12,/,/,/,/,/,41%
CCOC(=O)C1=C(C)NC(C)=C(C(=O)OCC)C1/C=C/c1ccccc1,10%[38.3 µM],i,?,?,i,?
Cn1cc(CC(=O)N2CCCc3ncc(C(=O)NCc4cccs4)cc32)c2ccccc21,/,/,/,/,/,-15%
O=C(c1ccc(S(=O)(=O)NCc2ccco2)cc1)N1CCCC1,-1%,i,5%,0%,i,0%
Cc1cc2nc(C(F)(F)F)c(=O)n(C(C)C(=O)NCc3ccccc3)c2cc1C (centres undefined),/,/,/,/,/,-13%
Cc1cc(=S)c2ccccc2[nH]1,4%,i,-4%,?,?,?
O=C(Nc1nc(-c2cccs2)cs1)c1ccc([N+](=O)[O-])o1,1%,21µM*,7.3µM*,2.9µM*,6.5µM*,?
CCNc1ncc2nc(-c3cc(F)cc(F)c3)c(=O)n(CCc3ccccc3)c2n1,?,/,/,/,/,11µM*
CCOc1ccc2c(=O)c(Oc3ccccc3Br)c(C)oc2c1,/,/,/,/,/,-1%
C(=C\c1ccco1)/C1=NN(c2ccccc2)C(c2ccco2)C1 (centres undefined),?,?,2.3µM*,2.1µM*,i,/
COC(=O)CNC(=O)C(C)(C)c1cccc(C(F)(F)F)c1,/,/,/,/,/,-14%
Cc1cccc(OCC2(CNCc3ccc(F)cc3)C[C@@H](O)[C@@H](O)C2)n1 (some centres undefined),/,/,/,/,/,-13%[176 µM]
Cc1cccc2sc(NNC(=O)c3ccc(S(=O)(=O)N4CCCC(C)C4)cc3)nc12 (centres undefined),?,i,7.3µM*,?,5.2µM*,?
O=S(=O)(NCc1ccccc1)c1ccc(S(=O)(=O)N(Cc2ccccn2)C2CCCC2)cc1,0%[38.3 µM],i,9%,?,i,-13%
Clc1ccc(C2=Nn3c(nnc3-c3n[nH]c4c3CCC4)SC2)cc1Cl,0%,4.6µM*,?,?,?,34%
CN(CC(=O)O)S(=O)(=O)c1ccc2c(c1)n(C)c(=O)c(=O)n2C,1%,i,7%,-4%,i,-9%
COC(=O)c1c(C)[nH]c(-c2csc(NC3CC3)n2)c1C,/,/,/,/,/,32µM*
COc1ccc(S(=O)(=O)Cc2ccc(C(=O)N3CCN(c4cccc(C)c4)C(C)C3)o2)cc1 (centres undefined),13%,i,15µM*,6.5µM*,3.3µM*,-1%
COc1ccc(-n2ncc3c(NCc4ccco4)ncnc32)cc1,8%[38.3 µM],21µM*,-4%,5%,i,32µM*
O=C(Nc1ccc(Cl)cc1)C1CCC(=O)N1Cc1ccccc1Cl (centres undefined),-3%,?,-5%,13%,i,0%
N#C/C(=C/c1ccc(O)c(O)c1)c1nc2ccccc2[nH]1,7%,i,?,-10%,i,7.9µM*
CCCCN(CCCC)c1ccc(C=Nc2ccc(/C=C/c3ccnc4ccccc34)cc2)cc1C,0%,23µM*,/,/,?,/
Cc1c(C(=O)Nc2ccc(Cl)cc2)c2ccccn2c1CCc1ccncc1,-2%,i,2%,?,i,?
N#CC1C=Cc2ccccc2N1C(=O)c1ccccc1 (centres undefined),5%,i,15%,14%,i,21%

# Screening data from PubChem BioAssay.
